# Compound activity deposited in PubChem BioAssay by ICCB-Longwood Screening Facility, Harvard Medical School.
# Shown are actives, neighbours in structure and some others; about 0.68% of the full set was active somewhere.
# Sa RN4220 lethal: S. aureus RN4220 growth inhibition; inhibition, % (concentration not given with the values); 0.33% of 330,000 active; OD600, 16 h; in the data active = inhibition above about 85%
# ugtP null kill: kills S. aureus RN4220 lacking UgtP. S. aureus RN4220 ugtP deletion, OD600 growth, 16 h. growth inhibition, % (concentration not given with the values). 0.54% of 330,000 active. AID 1259309; in the data active = growth inhibition above about 68%
# Mtb hypoxia rep: inhibitors of hypoxia-regulated fluorescent reporter in Mycobacterium tuberculosis; M. tuberculosis hypoxia-regulated fluorescent reporter, fluorescence; fluorescence inhibition, % (concentration not given with the values); 0.1% of 300,000 active; in the data active = fluorescence inhibition mostly above about 23%, no sharp cut-off; inactive = mostly below about 17%
# Numbers stand for hits; - = inactive; . = not tested or not shown.
SMILES,Sa RN4220 lethal,ugtP null kill,Mtb hypoxia rep
COc1ccc(-c2c(-c3ccccc3OC)sc3ccccc23)cc1,-,87,-
CCN1C(=O)C2C(c3ccc(C)cc3)N3C(=O)N(c4ccc(C(F)(F)F)cc4)C(=O)[C@@]3(Cc3ccccc3)C2C1=O (stereo not given in full),-,-,-
O=Cc1c(N2CCN(c3ccccc3)CC2)nc2ccccn2c1=O,-,-,-
O=C(CSCc1cccc(Br)c1)N=Nc1c(O)[nH]c2ccccc12,-,-,-
COc1ccc(-c2noc(-c3ccc4c(c3)OCO4)n2)cc1,-,-,-
Cc1ccc(-c2nc3ccccc3nc2-c2ccccc2)cc1,-,85.7,-
CC[C@]1(O)CC2CN(CCc3c([nH]c4ccccc34)[C@@](C(=O)OC)(c3cc4c(cc3OC)N(C)C3[C@@](O)(C(=O)OC)C(OC(C)=O)[C@]5(CC)C=CCN6CC[C@]43C65)C2)C1 (stereo not given in full),-,-,-
Cc1ccc(-n2c(C)cc(C(=O)NS(=O)(=O)c3ccc(C)cc3)c2C)cc1,-,98,-
O=[N+]([O-])c1ccc(-c2nnc3n2CCCCC3)cc1,-,-,-
Nc1nc(-c2ccccc2)c(N=Nc2cccc3ccccc23)s1,99,97,-
CN(C)CC/C=C1/c2ccccc2Sc2ccc(Cl)cc21,-,-,-
CCC(NC(=O)Nc1nnc(C(F)(F)F)s1)(C(F)(F)F)C(F)(F)F,-,88,.
COc1cc(/C=C/c2nc3ccccc3c(=O)n2-c2cccc(O)c2)ccc1O,98.9,99.5,-
O=C(C=Cc1cccs1)N1CCC2(CC1)Oc1ccc(Cl)cc1C(=O)C21CC(c2ccccc2)=NO1 (stereo not given),-,-,-
Cc1ccc(C(=O)COc2ccccc2-c2ccccc2)cc1,-,86,-
O=C1Nc2ccccc2/C1=C/c1ccccc1F,-,-,-
C=C[C@]12CN(C)C3C4COC(CC41)[C@]1(C(=O)Nc4ccccc41)C32 (stereo not given in full),-,-,-
O=C(NC(=S)Nc1nc2c(s1)CSc1ccccc1-2)c1ccccc1,-,83.5,-
Nc1nc(-c2ccccc2)c(N=Nc2ccccc2Cl)s1,-,-,-
COc1ccc(C2CC(=O)C=C(c3cc(C)ccc3OC)C2)cc1 (stereo not given),-,-,-
CCCCCn1c(=O)c(C(=O)Nc2ccccn2)c(O)c2ccccc21,100.1,100.3,-
C#Cc1ccc(C2C=C(C(=O)O)OC(OCc3ccc(CO)cc3)C2)cc1 (stereo not given),-,-,-
CC(Oc1ccccc1)C(=O)NC1C(=O)N2C1SC(C)(C)C2C(=O)O (stereo not given),100,100,-
CN1CCN(C(=O)C2=CC(C(C)(C)C)CC(OCc3ccc(CO)cc3)O2)CC1 (stereo not given),-,-,-
Fc1cccc(COc2ccccc2CNc2ccccc2)c1,-,-,-
SMILES,Sa RN4220 lethal,ugtP null kill,Mtb hypoxia rep
O=C1C2C(c3ccc(Cl)cc3)N3C(=O)N(c4cccc(Cl)c4)C(=O)[C@@]3(Cc3ccc(Cl)cc3)C2C(=O)N1C1CCCCC1 (stereo not given in full),-,-,-
CCOc1ccccc1OCCCC(=O)Nc1cccc(S(=O)(=O)N2CCOCC2)c1,-,-,26
O=C(NN=C/C(Cl)=C/c1ccc([N+](=O)[O-])cc1)C(=O)Nc1ccc(C(=O)O)cc1,-,-,-
Cc1ccccc1CN1C(=O)C2Cc3c([nH]c4ccccc34)C(C)(C)N2C1=O (stereo not given),-,-,-
CCCCN1CCC2C=CCC(C(=O)NCc3ccc(OC)cc3)C2C1=O (stereo not given),-,-,-
Cc1ccc2c(c1)c(C1=c3ccccc3=NC1=O)c(O)n2C,97.6,97.3,-
Cc1ccc(C(=O)COc2ccccc2N2C(=O)c3ccccc3C2=O)cc1,-,-,-
CC1CN(C(C)CO)C(=O)c2cccc(NC(=O)CCC(F)(F)F)c2OC1CN(C)CC1CCCCC1 (stereo not given),-,-,-
CC(=O)N1CCN(c2ccc(NC(=S)NC(=O)c3ccccc3)cc2)CC1,-,93,-
O=S(=O)(NC1CC(NS(=O)(=O)OCC(Cl)(Cl)Cl)C2CCCCC12)OCC(Cl)(Cl)Cl (stereo not given),100.8,95.1,-
CC(=O)c1ccc(-n2nncc2C(C)(C)C)cc1,-,-,-
CCOC(=O)c1ccc(NC=CC(=O)C(C)(C)C)cc1,-,-,-
O=C1N/C(=N/N=Cc2ccc(O)cc2)SC1Cc1ccccc1 (stereo not given),-,-,-
C=CCCC(Cc1ccc(F)cc1)C(=O)OCC(Cc1c[nH]c2ccccc12)NC(=O)C(CC=C)CC(=O)NC(CO)Cc1ccccc1 (stereo not given),-,-,-
CCOC(=O)Cn1c(COc2ccccc2OC)[n+](C)c2ccccc21,-,-,-
NC(=O)CCn1c2ccccc2c2ccccc21,-,-,-
O=C(CCN1C(=O)c2cccc3cccc(c23)C1=O)N1CCOCC1,-,-,-
CCCSc1nc2c(cnn2-c2ccccc2)c(=O)n1N,-,-,-
Cc1cccc(C(=O)Nc2ccc(C(=O)NN=Cc3cccnc3)cc2)c1,-,-,-
N#CC(=NNc1ccc([N+](=O)[O-])cc1)C(=N)N1CCCCC1,-,-,42.0
CCCCCCCCNc1ncnc2ccccc12,-,-,-
CCOc1ccc(S(=O)(=O)NC(=O)c2ccccc2)cc1,-,-,-
Cc1ccc(-c2cc(-c3ccc(C)cc3O)[nH]n2)cc1,-,-,-
CCOC(=O)c1c(C)oc2c1c(C(c1cccnc1)N1CCCCC1)c(O)c1ccccc12 (stereo not given),-,-,.
CC(C)CC(CO)N1CCN(Cc2cccc(C#N)c2)CCC1=O (stereo not given),-,-,-
SMILES,Sa RN4220 lethal,ugtP null kill,Mtb hypoxia rep
COc1ccc(Oc2cc(C)c3cccc(C)c3n2)cc1,-,96,.
Cc1nn(-c2ccccc2)c(C)c1C=NNC(=O)CSc1nnc(-c2ccccc2)n1-c1ccc(Cl)cc1,-,-,-
CC1CN(C(C)CO)C(=O)c2cc(NC(=O)C3CC3)ccc2OC1CN(C)C (stereo not given),-,-,-
Cc1cccc(NN=C(C#N)S(=O)(=O)C(C)(C)C)c1,-,-,-
N#CCCn1cc(C=NNC(N)=S)c(-c2ccc(-c3ccccc3)cc2)n1,-,-,-
CCOC(=O)Cc1csc(NC(=O)c2c(O)c3ccccc3n(CCC(C)C)c2=O)n1,96.3,99.9,-
C=C1C(OC(C)=O)CC[C@]2(C)C1CC1CC(OC(C)=O)C(C)=C(C(OC(C)=O)C2OC(C)=O)C1(C)C (stereo not given in full),-,-,-
Cc1ccc(S(=O)(=O)Nn2cnnc2)cc1,-,-,-
CC(C)COC(=O)c1ccc2c(c1O)C(=O)c1ccccc1C2=O,92,93,-
O=C(Cc1ccc(Cl)cc1)Oc1cccc2cccnc12,-,89.2,-
O=C(NC(=S)Nc1ccc(O)cc1)C1CCCC1,-,86.7,-
O=C(Nc1ccc(C(F)(F)F)cc1[N+](=O)[O-])OC1C(Cc2ccccc2)NS(=O)(=O)C2CC3C=C[C@]12O3 (stereo not given in full),-,-,-
